# Assay results from PubChem BioAssay.
# Calls of active or inactive are those of the source.
# Columns and labels:
# [1] = optical density shifts of acrAB sulA E. coli – strain DRC41, OD650, 48 h, E. coli filamentation inducer project, primary screen (AID 1152); settings: higher = more signal, called active from +8 up or from −8 down;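 note: E. coli MC1000 strain DRC41 lacking acrAB efflux pump and sulA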
# [2] = probe aLefty1 binding on compound microarray – biochemical, small-molecule microarray, 635/667 nm fluorescence, primary screen (AID 1153); settings: higher = more signal;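 note: score merges spot fluorescence with signal-to-noise ratio from the scanned slide images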
# [3] = plasmodial surface anion channel blockers, osmotic lysis – cell-based, P. falciparum Indochina, OD700, 1 h, primary screen (AID 1154); settings: P. falciparum Indochina infected RBC osmotic lysis, higher = more signal, called active from +8 up or from −8 down
# [4] = plasmodial surface anion channel blockers, osmotic lysis – cell-based, P. falciparum Indochina, OD700, 2 h, primary screen (AID 1155);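 note: lysis reports solute entry through the parasite surface anion channel PSAC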; settings: P. falciparum Indochina infected erythrocytes, higher = more signal, called active from +8 up or from −8 down
# [5] = changes in parasitized red cell lysis, either direction – P. falciparum Indochina, OD700, 3 h, PSAC antagonist project, primary screen (AID 1156); settings: P. falciparum-infected erythrocytes, osmotic lysis, higher = more signal, called active from +8 up or from −8 down
# [6] = plasmodial surface anion channel blockers, osmotic lysis – cell-based, P. falciparum Indochina, OD700, 18 h, primary screen (AID 1157); settings: P. falciparum Indochina infected erythrocytes, osmotic lysis OD700, 18 h; higher = more signal, called active from +8 up or from −8 down
# [7] = S6 kinase pathway phospho-S6 level changes – cell-based, A549, cytoblot, luminescence, serum-stimulated, primary screen (AID 1158); settings: 5 h, higher = more signal;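 note: serum-stimulated A549 lung adenocarcinoma cells; signal is phosphorylated S6 detected by cytoblot immunostaining with HRP secondary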
# [8] = molecular target: NADPH oxidase 2 (Homo sapiens) (UniProt P04839); experiment: compounds shifting NOX2 Amplex Red fluorescence – cell-based, HEK293-NOX2, PMA-stimulated, NOX inhibitor project, primary screen (AID 1159); settings: 45 min, higher = more signal, called active from +8 up or from −8 down; note: test concentration not given here
# [9] = molecular target: NADPH oxidase 4 (Homo sapiens) (UniProt Q9NPH5); experiment: compounds shifting NOX4 Amplex Red fluorescence – cell-based, HEK293-NOX4, tetracycline-induced, NOX inhibitor project, primary screen (AID 1160); settings: HEK293-NOX4, Amplex Red H2O2 fluorescence, 45 min; higher = more signal, called active from +8 up or from −8 down
# [10] = molecular target: NADPH oxidase 5 (Homo sapiens) (UniProt Q96PH1); experiment: compounds shifting NOX5 Amplex Red fluorescence – cell-based, HEK293-NOX5, NOX inhibitor project, primary screen (AID 1161); settings: HEK293-NOX5, ionomycin, 45 min, higher = more signal
# [11] = compound effects on lung adenocarcinoma cell viability – A549, calcein-AM fluorescence, 48 h, basal, profiling panel (AID 1162); settings: higher = more signal; note: test concentration not given here
# [12] = compound effects on differentiated 3T3-L1 adipocyte viability – cell-based, 3T3-L1 adipocytes, calcein-AM fluorescence, 48 h, basal, profiling panel (AID 1163); settings: 3T3-L1 adipocytes viability, higher = more signal; note: test concentration not given here
# [13] = compound effects on hepatocellular carcinoma cell viability – HepG2, calcein-AM fluorescence, 48 h, basal, profiling panel (AID 1164); settings: higher = more signal; note: test concentration not given here
# [14] = compound effects on multiple myeloma cell viability – MM1S, calcein-AM fluorescence, 48 h, basal, profiling panel (AID 1165); settings: higher = more signal;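 note: viability of MM1S multiple myeloma cells under basal unstimulated conditions; test concentration not given here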
# [15] = calcein-AM signal in unstimulated myeloma cells – cell-based, calcein-AM fluorescence, 48 h, PK04 Diversity Set, profiling panel (AID 1166); settings: RPMI8226 myeloma viability, higher = more signal;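 note: cells grown under basal conditions without added stimulus; test concentration not given here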
# [16] = JC-1 mitochondrial signal, unstimulated HepG2 cells – cell-based, JC-1 fluorescence, 24 h, 100 nL compound, profiling panel (AID 1167); settings: HepG2 mitochondrial potential, higher = more signal; note: test concentration not given here
# [17] = JC-1 mitochondrial signal, unstimulated adipocytes – cell-based, JC-1 fluorescence, 3T3-L1 adipocytes, 24 h, 100 nL compound, profiling panel (AID 1168); settings: JC-1 mitochondrial fluorescence, higher = more signal, called active from +8 up or from −8 down; note: test concentration not given here
# [18] = JC-1 mitochondrial signal, unstimulated myeloma cells – cell-based, JC-1 fluorescence, RPMI8226, 24 h, 100 nL compound, profiling panel (AID 1169); settings: JC-1 mitochondrial potential fluorescence, higher = more signal; note: test concentration not given here
# [19] = JC-1 mitochondrial signal, unstimulated MM1S myeloma – cell-based, JC-1 fluorescence, 24 h, 100 nL compound, profiling panel (AID 1170); settings: MM1S mitochondrial potential, higher = more signal; note: test concentration not given here
# [20] = resazurin metabolic signal in A549 cells – cell-based, resazurin fluorescence, 24 h, PK04 Diversity Set, profiling panel (AID 1171); settings: A549 viability, higher = more signal, called active from +8 up or from −8 down; note: test concentration not given here
# Sequence of NADPH oxidase 5 (Homo sapiens) (Q96PH1 whole entry, looked up): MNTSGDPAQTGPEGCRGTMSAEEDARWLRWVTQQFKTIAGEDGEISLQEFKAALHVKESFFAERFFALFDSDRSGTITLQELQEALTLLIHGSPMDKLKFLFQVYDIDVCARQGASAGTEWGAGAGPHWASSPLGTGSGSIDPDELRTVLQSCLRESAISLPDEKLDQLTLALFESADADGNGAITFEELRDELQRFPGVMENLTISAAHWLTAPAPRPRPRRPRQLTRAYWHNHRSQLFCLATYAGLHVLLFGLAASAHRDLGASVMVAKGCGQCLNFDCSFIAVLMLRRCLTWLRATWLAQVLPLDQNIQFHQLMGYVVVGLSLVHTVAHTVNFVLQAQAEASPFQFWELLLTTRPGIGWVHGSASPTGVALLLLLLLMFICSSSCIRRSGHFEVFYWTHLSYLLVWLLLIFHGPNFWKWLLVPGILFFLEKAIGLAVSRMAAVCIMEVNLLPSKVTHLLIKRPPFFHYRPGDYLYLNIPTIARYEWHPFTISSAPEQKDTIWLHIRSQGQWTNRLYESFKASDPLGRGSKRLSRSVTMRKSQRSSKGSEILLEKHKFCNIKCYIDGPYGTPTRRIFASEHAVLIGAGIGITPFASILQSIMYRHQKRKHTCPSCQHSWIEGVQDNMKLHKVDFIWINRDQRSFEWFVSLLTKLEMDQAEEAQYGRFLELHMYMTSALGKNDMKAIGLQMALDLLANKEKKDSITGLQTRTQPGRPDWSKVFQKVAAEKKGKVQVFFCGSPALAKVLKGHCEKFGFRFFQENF
# Sequence of NADPH oxidase 4 (Homo sapiens) (Q9NPH5 whole entry, looked up): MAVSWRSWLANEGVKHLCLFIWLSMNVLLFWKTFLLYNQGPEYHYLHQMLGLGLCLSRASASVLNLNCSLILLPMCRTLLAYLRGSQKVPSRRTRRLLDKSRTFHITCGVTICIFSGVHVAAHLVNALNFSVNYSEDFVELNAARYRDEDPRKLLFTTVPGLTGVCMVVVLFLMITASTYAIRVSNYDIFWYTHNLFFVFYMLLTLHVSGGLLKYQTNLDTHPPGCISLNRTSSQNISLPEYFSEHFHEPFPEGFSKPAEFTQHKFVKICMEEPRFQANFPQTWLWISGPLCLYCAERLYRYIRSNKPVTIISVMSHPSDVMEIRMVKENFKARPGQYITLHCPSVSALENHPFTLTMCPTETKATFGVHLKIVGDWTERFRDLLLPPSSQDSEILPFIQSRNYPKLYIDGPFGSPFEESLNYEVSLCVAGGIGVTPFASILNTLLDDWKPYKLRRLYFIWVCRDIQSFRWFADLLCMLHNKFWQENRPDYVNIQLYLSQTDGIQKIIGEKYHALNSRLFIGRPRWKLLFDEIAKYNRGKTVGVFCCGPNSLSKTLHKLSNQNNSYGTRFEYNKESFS
# Sequence of NADPH oxidase 2 (Homo sapiens) (P04839 whole entry, looked up): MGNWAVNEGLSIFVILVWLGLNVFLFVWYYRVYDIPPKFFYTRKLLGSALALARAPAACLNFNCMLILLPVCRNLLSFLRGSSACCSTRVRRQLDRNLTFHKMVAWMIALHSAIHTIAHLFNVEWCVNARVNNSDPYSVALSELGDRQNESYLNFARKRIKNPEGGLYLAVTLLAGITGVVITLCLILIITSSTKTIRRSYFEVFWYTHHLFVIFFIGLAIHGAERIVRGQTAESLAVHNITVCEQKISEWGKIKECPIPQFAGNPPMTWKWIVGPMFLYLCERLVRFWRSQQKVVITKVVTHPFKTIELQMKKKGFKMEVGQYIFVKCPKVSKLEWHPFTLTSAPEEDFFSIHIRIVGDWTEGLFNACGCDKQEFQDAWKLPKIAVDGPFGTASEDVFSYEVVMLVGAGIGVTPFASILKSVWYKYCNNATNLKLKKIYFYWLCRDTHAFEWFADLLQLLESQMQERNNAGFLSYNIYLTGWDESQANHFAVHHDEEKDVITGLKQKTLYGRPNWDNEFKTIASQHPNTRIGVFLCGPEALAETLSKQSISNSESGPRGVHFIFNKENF
Compound,z-score [1],composite z-score [2],z-score [3],z-score [4],z-score [5],z-score [6],z-score [7],z-score [8],z-score [9],z-score [10],z-score [11],z-score [12],z-score [13],z-score [14],z-score [15],z-score [16],z-score [17],z-score [18],z-score [19],z-score [20]
C=C(COC)C(=O)CC[C@H](OC(=O)c1cccnc1)c1ccc(CO)o1,-0.471 (inactive),-0.147,0.904 (inactive),0.0112 (inactive),-0.376 (inactive),0.063 (inactive),-0.262,0.337 (inactive),-0.159 (inactive),0.221,-0.15,-0.266,-0.53,-0.401,-0.535,-0.981,-0.492 (inactive),0.541,-0.267,-0.452 (inactive)
[N-]=[N+]=Nc1ccccc1[C@@H]1OC(c2ccc(OCCCO)cc2)=N[C@]1(Cc1ccccc1)C(=O)NCc1ccccc1,-0.165 (inactive),0.703,31.6 (active),29.2 (active),3.08 (inactive),7.04 (inactive),-0.403,-2.11 (inactive),1.15 (inactive),0.377,-1.17,-0.0535,-2.13,-3.35,-3.8,-2.02,0.976 (inactive),-1.14,-2.59,-1.48 (inactive)
COCCCNC(=O)[C@@]1(c2ccc([N+](=O)[O-])cc2)CC(=O)N(C(C)C)[C@@H]1c1ccc(CO)cc1,0.569 (inactive),0.125,0.481 (inactive),-0.135 (inactive),-0.288 (inactive),-0.0629 (inactive),0.361,-0.635 (inactive),0.726 (inactive),-0.0684,1.12,1.22,0.603,0.105,0.243,-0.0251,-0.612 (inactive),-0.795,-1.28,0.985 (inactive)
COC(=O)[C@@]1(Cc2ccc(F)cc2)[C@H]2c3cc(C(=O)N4CCCC4)n(CC4CC4)c3C[C@H]2CN1C(=O)c1ccccc1,-1.37 (inactive),1.56,2.89 (inactive),0.0582 (inactive),0.454 (inactive),0.666 (inactive),0.516,0.0286 (inactive),-1.62 (inactive),-0.81,-0.393,0.498,-0.713,-0.691,-2.11,1.62,-1.07 (inactive),-0.232,-0.51,-0.665 (inactive)
NCCCCCNC(=O)[C@@H]1C[C@@H]2C(=O)N3CCC[C@H]3C(=O)N2[C@@H]1c1ccc(O)cc1,0.524 (inactive),1.08,1.9 (inactive),0.106 (inactive),-0.696 (inactive),0.277 (inactive),-0.596,0.105 (inactive),-1.53 (inactive),0.0464,0.389,0.485,0.2,-0.42,0.209,-0.0437,-0.645 (inactive),-0.175,0.73,-0.234 (inactive)
C=CCC(OC(C)=O)[C@@H]1[C@@H](N(Cc2cccc3ccccc23)C(=O)c2ccc(-c3ccccc3)cc2)c2cc(OCCCO)ccc2N1C(=O)c1ccc(-c2ccccc2)cc1 (stereo not given in full),-0.883 (inactive),-0.06,0.311 (inactive),-1.06 (inactive),-0.942 (inactive),-0.454 (inactive),-0.0997,0.582 (inactive),0.688 (inactive),0.296,0.512,0.842,0.515,-0.484,0.294,0.78,-1.97 (inactive),0.603,0.0821,0.654 (inactive)
COc1ccc([Si](C)(C)[C@H]2[C@H](CCO)O[C@@]3(C(=O)N(Cc4ccc(N5C(=O)c6ccccc6Oc6ccccc65)cc4)c4ccccc43)[C@@H]2C)cc1,0.157 (inactive),0.0211,4.29 (inactive),2.83 (inactive),-1.44 (inactive),1.38 (inactive),0.211,-0.681 (inactive),2.36 (inactive),1.9,-0.573,0.56,-2.71,-2.79,-4.04,0.0142,0.821 (inactive),-1.01,-2.04,-2.45 (inactive)
C=C[C@@H](OC)[C@H](OC(=O)Nc1ccc(SC)cc1)c1ccc(OCCO)cc1,-3.28 (inactive),0.137,26.7 (active),16.4 (active),2.11 (inactive),1.78 (inactive),0.285,0.403 (inactive),0.357 (inactive),0.00434,-0.568,0.222,-0.587,-2.08,-1.56,-2.68,0.286 (inactive),-0.151,-0.333,-0.285 (inactive)
C=C(CCCC)/C(=C/C[C@H](OC(C)=O)c1ccc(OCCO)cc1)c1cc(C(=O)OC)ccc1OC,0.564 (inactive),-0.0378,24.5 (active),7.58 (inactive),2.3 (inactive),1.48 (inactive),0.376,-0.338 (inactive),-0.759 (inactive),-1.56,0.899,1.18,1.74,-2.88,-1.83,2.2,0.151 (inactive),-0.864,-0.957,1.09 (inactive)
CCOC(=O)C[C@H]1[C@H](OC(=O)c2ccccc2-c2ccccc2)[C@@H](NC(=O)c2ccccc2)c2cc(OCCCO)ccc2N1C(=O)c1ccccc1,-1.13 (inactive),-0.0547,1.61 (inactive),0.0478 (inactive),1.11 (inactive),0.256 (inactive),-0.133,0.418 (inactive),0.884 (inactive),0.838,-0.164,-0.603,-0.56,-0.162,-0.559,-0.127,-0.0812 (inactive),-0.485,0.318,-0.336 (inactive)
CCOC(=O)C1=CC[C@@H](c2ccccc2)N(S(=O)(=O)c2ccc(C)cc2)[C@H]1c1cccc(OC)c1,-0.999 (inactive),0.535,0.792 (inactive),0.779 (inactive),-0.422 (inactive),0.385 (inactive),-0.245,0.537 (inactive),0.489 (inactive),0.732,-0.716,-1.41,-0.0906,-0.247,-0.907,2.94,-0.293 (inactive),0.505,-1.35,0.776 (inactive)
O=C1C2C=CC(C(O)C=Cc3ccc([N+](=O)[O-])cc3)N(Nc3ccccc3)C2C(=O)N1c1ccccc1 (stereo not given),-0.323 (inactive),0.424,11 (active),2.2 (inactive),0.478 (inactive),1.81 (inactive),-0.914,-1.72 (inactive),-2.96 (inactive),-2.32,2.48,-0.123,1.28,0.0385,-0.0477,-0.0526,-1.19 (inactive),-0.175,-0.951,-0.102 (inactive)
COC(=O)[C@@]1(Cc2ccc(F)cc2)[C@H]2c3cc(C(=O)N(C)C)n(Cc4ccc(O)c(OC)c4)c3C[C@H]2CN1C(=O)c1ccccc1,-1.45 (inactive),0.681,3.77 (inactive),-0.164 (inactive),1.74 (inactive),-1.74 (inactive),2,-2.68 (inactive),-5.32 (inactive),-1.16,0.511,0.997,-0.269,-0.0229,-1.92,0.766,-0.475 (inactive),-0.379,-1.63,-0.88 (inactive)
CN1C(=O)[C@@H]2[C@@H](CC(COc3ccccc3)=C([C@H](O)CCc3ccccc3)[C@@H]2CO)C1=O,2.03 (inactive),-0.328,29.5 (active),21.6 (active),-0.0433 (inactive),1.43 (inactive),0.867,-0.561 (inactive),0.867 (inactive),0.199,1.9,-0.13,0.943,0.445,-0.388,0.397,0.813 (inactive),-0.274,0.472,-0.123 (inactive)
COC(=O)[C@@]1(Cc2ccccc2)[C@H]2c3cc(C(=O)N(C)C)n(CCn4cc([N+](=O)[O-])nc4C)c3C[C@H]2CN1C(=O)c1ccccc1,-0.566 (inactive),0.0249,-0.25 (inactive),-0.949 (inactive),-0.513 (inactive),-0.956 (inactive),1.18,0.635 (inactive),1.24 (inactive),-1.65,-0.461,0.297,-1.17,0.506,0.911,0.547,0.0518 (inactive),-0.0192,0.377,-0.0815 (inactive)
COCCOC(=O)N1C(=O)[C@@]2(c3cc(C#CC4(O)CCCCCC4)ccc31)[C@H](c1ccc(OCCO)cc1)N1[C@H](c3ccccc3)[C@H](c3ccccc3)OC(=O)[C@H]1[C@@H]2C(=O)Nc1nc2ccccc2s1,-0.595 (inactive),0.718,2.53 (inactive),2.08 (inactive),0.834 (inactive),1.53 (inactive),-0.652,0.549 (inactive),0.131 (inactive),1.94,0.0809,0.676,0.499,-2.09,-2.15,-3.31,1.1 (inactive),-1.07,-1.46,0.813 (inactive)
